Rows were chosen to be rich in hits. Some 15% of all compounds tested hit in one or more screens of this group.
ELG1 DNA repair: qHTS screen for small molecules that inhibit ELG1-dependent DNA repair in human embryonic kidney (HEK293T) cells expressing luciferase-tagged ELG1; HEK293T ELG1-luciferase reporter, luminescence, 16 h; DNA damage induced by 5-fluorouridine; Potency, µM (highest dose often 46.1 µM), for the others: at the top dose activity change, negative = inhibition, hits mostly inhibitors; 330,000 tested, 2.3% active; AID 504467, 2011; also: nearly all actives have a fitted effect of over 55% in size
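HEK293T cells expressing luciferase-tagged ELG1 (2,000/well) received 5-Fluorouridine plus compound or DMSO for 16 hr at 37 °C. Luciferase was read by ONE-Glo luminescence after 30 min at room temperature.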
TDP1 cell CPT: qHTS for Inhibitors of human tyrosyl-DNA phosphodiesterase 1 (TDP1): qHTS in cells in presence of CPT | chicken DT40 Tdp1-/-;hTDP1 cells + 20 nM CPT, ATP luminescence, 48 h | Potency, µM (titrated, usually from 46.2 µM), for inactives: top-dose activity change, negative = growth inhibition, actives largely listed as inhibitors | 420,000 tested, 12% active | AID 686979, 2013; also: nearly all actives have a fitted effect of over 55% in size
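Cell growth measured by CellTiter-Glo luminescence after a minimum 48 h, 37 C compound exposure with 20 nM CPT in Tdp1-knockout DT40 cells stably expressing hTDP1, seeded 400/well; qHTS titration format.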
RORg inh: qHTS for inhibitors of ROR gamma transcriptional activity | 310,000 tested, 5.4% active | Drosophila S2 Gal4-RORgamma UAS-luciferase reporter, 20 h | Nuclear receptor ROR-gamma (Mus musculus), P51450 | Potency, µM (series often up to 53.6 µM), for the others: top-dose activity change, negative = inhibition, actives largely listed as inhibitors | AID 2551, 2010; also: nearly all actives have a fitted effect of over 60% in size
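Luminescence from a UAS-regulated Photinus luciferase reporter in stably transfected Drosophila Schneider cells is measured; decreased signal marks ROR gamma inhibition. Fusion expression is induced by 700 uM copper sulfate for 20 hr.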
Gal4-VP16 FLuc: VP16 counterscreen qHTS for inhibitors of ROR gamma transcriptional activity; Drosophila S2 Gal4-VP16 UAS-luciferase, luminescence, 20 h; 310,000 tested, 3.5% active; Potency, µM (top dose mostly 53.6 µM), without a hit: at the highest dose activity, negative = inhibition, usual class: inhibitors; AID 2546, 2010;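 also: Gal4-VP16 expression switched on by copper sulfate through the metallothionein promoter; nearly all actives have a fitted effect of over 50% in size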
ALOX12 inh: Primary qHTS assay for inhibitors of human arachidonate 12S-lipoxygenase (ALOX12): Round 2. Polyunsaturated fatty acid lipoxygenase ALOX12 (Homo sapiens), P18054. purified 12hLO, xylenol orange hydroperoxide absorbance. Potency, µM (top dose mostly 108 µM), for the others: at the highest dose activity change, negative = inhibition, usual class: inhibitors. 580,000 tested, 1.1% active. AID 1671190, 2021
Target sequence (P18054 whole entry, looked up): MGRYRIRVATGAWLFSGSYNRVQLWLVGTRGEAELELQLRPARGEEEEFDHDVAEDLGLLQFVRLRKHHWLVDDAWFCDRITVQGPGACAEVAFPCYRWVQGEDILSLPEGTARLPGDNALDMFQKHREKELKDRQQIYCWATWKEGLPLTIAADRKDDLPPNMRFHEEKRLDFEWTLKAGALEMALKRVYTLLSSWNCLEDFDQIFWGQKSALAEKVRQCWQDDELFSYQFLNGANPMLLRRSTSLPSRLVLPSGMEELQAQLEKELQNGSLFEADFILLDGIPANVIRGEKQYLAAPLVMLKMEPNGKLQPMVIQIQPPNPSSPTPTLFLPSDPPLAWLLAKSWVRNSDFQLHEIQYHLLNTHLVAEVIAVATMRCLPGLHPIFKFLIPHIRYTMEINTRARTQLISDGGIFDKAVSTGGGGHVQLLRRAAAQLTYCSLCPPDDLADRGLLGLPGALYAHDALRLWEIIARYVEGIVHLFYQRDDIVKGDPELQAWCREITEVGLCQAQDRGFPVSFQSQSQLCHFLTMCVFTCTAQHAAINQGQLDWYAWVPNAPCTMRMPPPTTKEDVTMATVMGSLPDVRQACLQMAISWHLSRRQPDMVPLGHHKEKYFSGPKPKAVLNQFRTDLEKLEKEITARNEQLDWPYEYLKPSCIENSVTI
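Hydroperoxide product was detected by ferrous iron/xylenol orange as the 573 to 405 nm absorbance ratio. Arachidonic acid at 40 uM (final) was turned over for 30 min at room temperature by 150 nM human 12hLO, pH 7.0 Hepes buffer, after 15 min compound preincubation.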
TDP1 cell noCPT: qHTS for Inhibitors of human tyrosyl-DNA phosphodiesterase 1 (TDP1): qHTS in cells in absence of CPT. 420,000 tested, 15% active. DT40 Tdp1-/- hTDP1 cells, no CPT, ATP luminescence, 48 h. Potency, µM (doses to about 46.2 µM), without a hit: at the highest dose activity change, negative = growth inhibition, actives largely listed as inhibitors; also: nearly all actives have a fitted effect of over 55% in size
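Cells were dispensed at 400 per well, compounds added by pin tool, plates incubated ≥48 hr at 37 °C, then CellTiter-Glo added for 30 min at room temperature before luminescence reading. Line: DT40 Tdp1-/- complemented with hTDP1; camptothecin omitted.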
* = called active by the depositor; ? = inconclusive; nt = not tested or not shown; [ ] = remark or other dose. Calls follow the shape of the dose curve; as a rule, active = well fitted curve in the direction sought with a large enough effect; inconclusive = small, poorly fitted or top-dose-only effect, or another doubt; inactive = no such curve, though single readings can be large; an effect the other way counts as inactive or inconclusive. % is scaled to controls: 0 for no effect and ±100 for the full control effect; potency is read from the fitted curve at half-maximal effect.

SMILES | ELG1 DNA repair | TDP1 cell CPT | RORg inh | Gal4-VP16 FLuc | ALOX12 inh | TDP1 cell noCPT
CCN(CC)c1c(C)nc2ccc(C(=O)Nc3cc(-c4ccccc4)ccc3OC)cn12 | nt | ? | nt | nt | 2% | 18µM*
O=[N+]([O-])c1cccc2c(S(=O)(=O)N3CCCCC3)cccc12 | 2% | -20% | 89% | ? | -2% | ?
CN(Cc1ccccc1)C(CNS(=O)(=O)c1ccccc1)c1ccccc1 (centres undefined) | nt | ? | nt | nt | -1% | ?
Cn1nc(-c2ccccn2)nc2c(=O)n(C)c(=O)nc1-2 | ? | 0.65µM* | 0.45µM* | 0.56µM* | ? | 0.52µM*
Cc1cn2nc(C(=O)N3CCC(NC(=O)c4ccc[nH]4)CC3)cc2c(=O)[nH]1 | nt | nt | nt | nt | 21% | nt
CCC1C/C(=C\c2cccnc2)C(=O)/C(=C/c2cccnc2)C1 (centres undefined) | 2.6µM* | 3.3µM* | 5.6µM* | 1.8µM* | -13% | 4.6µM*
Brc1cccc(CNCc2ccncc2)c1 | -9% | 7% | -1% | -4% | ? | -17%
O=C(c1cccc(O)c1)N1CC=C(c2cnc3cnc(-c4ccccc4)cn23)CC1 | nt | nt | nt | nt | 7%[176 µM] | nt
Cc1ccc(S(=O)(=O)ON2C(=O)c3ccccc3C2=O)c(C)c1 | -22% | 0.82µM* | 20µM* | ? | ? | 1µM*
NC(=O)c1c(NC(=O)Cc2ccccc2)sc2c1CCN(Cc1ccccc1)C2 | 3% | 12µM* | ? | -12% | 12%[57.4 µM] | 13µM*
CCCCCCn1c(=O)n2n(c1=O)[C@@H]1CN(S(=O)(=O)c3ccc(C)cc3)C[C@]1(O)[C@@H](OC(=O)NCc1ccccc1F)C2 | nt | ? | nt | nt | -48% | ?
Cc1ccc(NC(=O)CSc2nc3nccnc3c(=O)n2CCc2c[nH]c3ccccc23)c(C)c1 | nt | 12µM* | nt | nt | -15% | 12µM*
Cc1ccc(NC(=O)N2CCN(S(C)(=O)=O)CC2)c(C)c1 | nt | nt | nt | nt | 3% | nt
CC(NC(=O)CCSc1nc2ccccc2s1)c1ccc(F)cc1F (centres undefined) | nt | nt | nt | nt | -14% | nt
COC(=O)CSc1nc2sc3c(c2c(=O)n1-c1ccccc1)CCN(C)C3 | 2% | -21% | -32% | -12% | ? | ?
O=C(N/N=C/C1CC=CCC1)c1ccccc1O (centres undefined) | 3% | -2% | 11µM* | ? | 4% | -9%
CCOc1ccc(C(=O)NC2CCN(c3cnn(C)c(=O)c3)CC2)cc1 | nt | nt | nt | nt | 5% | nt
CCN(CC)c1cc2c(cc1F)c(=O)c(S(=O)(=O)c1cc(C)ccc1C)cn2Cc1ccccc1 | nt | ? | nt | nt | ? | 18µM*
O=C(CCCc1ccccc1)NCc1ccco1 | nt | nt | nt | nt | 6% | nt
Cc1cc(C)c[n+](CC(=O)c2cc3ccccc3oc2=O)c1 | -1% | 3% | 2% | 1% | 0% | 5%
Cc1ccc(N2CN(Cc3ccco3)CNC2=S)c(C)c1 | 22% | 22% | -2% | -3% | -22% | 2%
CCOc1cc(C=NN=C2c3ccccc3-c3ccccc32)ccc1O | nt | ? | nt | nt | ? | 18µM*
COc1ccc2c(-c3ccccc3)cc(=O)[nH]c2c1 | 15% | -25% | 22% | 17% | 12% | -21%
CN(C(=O)Cc1nn(C)c(=O)c2ccccc12)C1CCCCCCC1 | nt | nt | nt | nt | -27% | nt
COc1cc(CN(C2CCCCC2C)S(=O)(=O)c2ccc(S(=O)(=O)NC3CC3)cc2)cc(OC)c1OC (centres undefined) | 18µM* | ? | -35%[10 µM] | -1% | -2% | ?
SMILES | ELG1 DNA repair | TDP1 cell CPT | RORg inh | Gal4-VP16 FLuc | ALOX12 inh | TDP1 cell noCPT
CC(=O)N1CCCc2cc(S(=O)(=O)N3CCC(C(=O)NCc4cccc(C)c4)CC3)ccc21 | nt | -57% | nt | nt | -16% | ?
COc1ccc(-c2cnn(-c3ccccc3)c2N)cc1OC | ? | 2% | 10% | -6% | 0% | 3%
COc1cccc(-n2cnc3c(sc4nc(N5CCOCC5)c5c(c43)CCCC5)c2=O)c1 | 4% | ? | 16% | 4% | 19% | 18µM*
COc1ccc(CCN2C(=O)c3ccccc3C2c2nnnn2Cc2ccccc2)cc1OC (centres undefined) | nt | ? | nt | nt | -1% | ?
CCNC(=O)N[C@H]1[C@H](O)[C@H](O)C[C@@H]1c1ccncc1 | nt | nt | nt | nt | -17%[176 µM] | nt
O=S(=O)(c1ccc(NC(=S)NN=C2CCCCC2)cc1)N1CCOCC1 | 7% | 7% | 8.9µM* | ? | ? | -13%
COc1cccc(N2CC(C(=O)N3CCC(C(=O)NCC4CC4)C3)NC2=O)c1 (centres undefined) | nt | nt | nt | nt | 26% | nt
CC(=O)N1CCC(N(CCCN2CCC(C)CC2)C(=O)Nc2ccccc2C(F)(F)F)CC1 | nt | nt | nt | nt | 0% | nt
COc1ccccc1Cc1c(-c2ccc(C)cc2)nc2c3ccccc3ccn12 | nt | nt | nt | nt | -7% | nt
CCOC(=O)CN1CCN(c2nc3c(c(=O)[nH]c(=O)n3C)n2Cc2cccc3ccccc23)CC1 | nt | nt | nt | nt | -16% | nt
CCC1(C)Cc2c(sc3c2c(=O)n(C)c2nnc(SCCc4ccccc4)n32)CO1 (centres undefined) | -3% | ? | 0% | -1% | 18% | 23µM*
COc1ccc(CCNCC2C(Oc3ccc(Cl)cc3)C(=O)N2c2ccccc2C)cc1OC (centres undefined) | ? | ? | -28% | ? | -6% | 23µM*
CC(=O)N1C2=CCCC3CCCCC23c2ccccc21 (centres undefined) | nt | 21µM* | nt | nt | ? | 26µM*
COCCn1c(C)cc(C(=O)COC(=O)Cc2n[nH]c(=O)c3ccccc23)c1C | ? | ? | nt | nt | ? | 21µM*
Cc1ccc(-n2ncc(C(=O)N3CCc4ccccc4C3)c2C2CCN(C(=O)OC(C)(C)C)CC2)cc1C | nt | 10µM* | nt | nt | -22% | ?
CC(=O)C12CCCCC1CC1[C@@H]3CC(C)C4=CC(=O)CC[C@]4(C)C3CC[C@@]12C (some centres undefined) | -27% | ? | -8% | -6% | 0% | 15µM*
CCOC(=O)CC1(C)N(S(=O)(=O)c2ccc(C)cc2)c2ccccc2N1S(=O)(=O)c1ccc(C)cc1 | nt | ? | nt | nt | 11% | 15µM*
Cc1ccc(OCC(=O)N2c3ccccc3CC2C)c([N+](=O)[O-])n1 (centres undefined) | 0% | 16µM* | 23% | 6% | -11% | -87%

Screening results deposited in PubChem by National Center for Advancing Translational Sciences (NCATS).
